This is an account of results in PubChem BioAssay (NCI).

The panel holds about 83,000 compounds, 20% with a hit somewhere; the sample as a whole holds those more often.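 Testing used 96-well plates and a 48-hour single-concentration exposure. Example: -40 means 40% of the starting cells died.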 Values without a mark were called inactive. Calls of active or inactive are those of the source. The calls were made as follows: active = growth percent below 10; inactive = the rest.

Holding throughout (assay): NCI-60 one-dose screen, 48 h (100 = growth as untreated, 0 = no growth, -100 = all killed)
Details in all cases: 10 µM unless noted

Assay [1] deals with DU-145 prostate.
The subject of assay [2] is K-562 leukemia.
The subject of assay [3] is MALME-3M melanoma.
Assay [4] relates to MDA-MB-231 breast.
The test system of assay [5] is SF-268 CNS.
Assay [6] relates to SF-295 CNS.
The test system of assay [7] is SF-539 CNS.
In assay [8] the test system is UACC-257 melanoma.
The subject of assay [9] is M14 melanoma.
In assay [10] the test system is RXF 393 renal.

Take `CN1CCCN(C(c2ccccc2)c2ccc(Br)cc2)CC1` (stereo unspecified): the growth in assay [1] is 94.8%; in [2] it was 20.3%; in [3], 63.1%; in assay [4], 49%; in [5], 61.6%; in assay [6], 57.8%. For the same compound, the growth in assay [7] was 75.2%; in [8], 91%; in [9] it was -8.62% (active).
With `O=[N+]([O-])c1c(Cl)ncnc1Cl`, the growth is 110% in assay [1]; 109% in assay [2]; 104% in [3]; 120% in assay [4]; 108% in [10]; 88.9% in [7]. For the same compound, the values for the growth in [8] and in assay [9] were 86% and 118%, respectively.
As to `NC(CCl)=NCC12CC3CC(CC(C3)C1)C2`, the growth was -42.7% (active) in assay [1]; -15.1% (active) in assay [2]; 25.4% in assay [3]; -15.8% (active) in assay [4]; -3.73% (active) in assay [5]; 26.4% in assay [6]. The growth in assay [7] is -11% (active); in assay [8], -71.2% (active); in [9], -61.3% (active).
As to `CC(C)(CC(=O)O)CC(=O)O`, the growth was 111% in assay [1]; 107% in [2]; 107% in [3]; 95.5% in assay [4]; 102% in assay [5]; 110% in assay [6]. Also, the values for the growth in assay [7], in assay [8] and in assay [9] were 95%, 113% and 101%, respectively.
`S=c1nc2[nH]c3ccccc3c2n[nH]1`: the growth in assay [1] was 102%; in [2], 106%; in assay [3], 97.7%; in [4] it was 86.6%; in assay [5], 87.6%; in assay [6], 72%. Moreover, the growth is 85.1% in assay [7], 107% in [8] and 107% in assay [9].
Turning to `COc1cc2c(c(OC)c1OC)-c1ccc(SC)c(=O)cc1[C@@H](NC1OC(CO)C(O)C(O)C1O)CC2` (stereo partly specified), the growth in [1] was 6.12% (active); in [2] it was 4.19% (active); in assay [3] it was 54.6%; in assay [4] it was 7.41% (active); in [5], 22.7%; in [6], -35.8% (active). In addition, the figures for the growth in assay [7], in assay [8] and in [9] were 1.24% (active), 50.5% and 11.3%, respectively.
With `Nc1cc(N)ncn1`, the growth in [1] was 110%; in assay [2] it was 91.3%; in [3] it was 106%; in assay [4], 96.1%; in assay [5], 102%; in assay [6], 104%. The growth was 99.2% in assay [7], 112% in assay [8] and 97.2% in [9].
With `CN(C)c1ncnc2c1cnn2C`, the growth is 104% in assay [1]; 97% in assay [2]; 103% in assay [3]; 109% in assay [4]; 84.6% in assay [5]; 94.5% in assay [6]. In addition, the figures for the growth in [7], in assay [8] and in [9] were 94.2%, 84.2% and 103%, respectively.
For `O=C(CC(CC(=O)c1ccccc1)c1ccccn1)c1ccccc1`, the growth is 110% in assay [1]; 92.6% in assay [2]; 91.5% in [3]; 92.7% in assay [4]; 111% in [10]; 105% in assay [5]. Moreover, the growth in assay [7] is 106%; in [8], 105%; in assay [9], 103%.
As for `Cn1c2ccccc2c2nnc(NCCCCO)nc21`, the growth in assay [1] is 103%; in assay [2], 99.7%; in assay [3], 98.3%; in assay [4] it was 99.3%; in assay [5] it was 91.1%; in assay [6], 113%. Also, the growth was 92.6% in assay [7] and 113% in assay [8].
For the compound `Nc1nc2nnc(-c3ccccc3)c(-c3ccccc3)n2n1`, the growth in [1] was 98.8%; in [2], 96.3%; in assay [3] it was 125%; in assay [4], 88.7%; in [5] it was 103%; in [6], 71%. Also, the growth in [7] was 80.9%; in assay [8] it was 103%; in [9], 127%.
Consider `N=C(N)c1nn(C2OC(CO)C(O)C2O)c2nc[nH]c(=O)c12` (stereo unspecified), for which the growth in [1] was -49.1% (active); in assay [2], -5.78% (active); in assay [3], -39.9% (active); in [4], -15.3% (active); in [5] it was -7.38% (active); in assay [6] it was 8.51% (active). Moreover, the growth in assay [7] was -43.8% (active); in [8], 3.08% (active); in assay [9], -54.8% (active).
Regarding `O=S(=O)(O)c1cccnc1`, the growth in assay [1] was 122%; in [2] it was 105%; in [3], 90.1%; in assay [4], 103%; in assay [5], 103%; in [6] it was 108%. The figures for the growth in [7] and in assay [8] were 95.8% and 123%, respectively.
In the case of `CCNc1ncnc2[nH]ncc12`, the growth in assay [1] is 117%; in assay [2] it was 119%; in assay [3] it was 72%; in [4], 107%; in assay [5], 112%; in [6], 112%. For the same compound, the growth in [7] is 96.2%; in [8], 89.2%; in assay [9] it was 107%.
In the case of `O=Cc1ccc(F)cc1`, the growth in assay [1] is 109%; in [2], 127%; in assay [3] it was 85.1%; in assay [4], 97.1%; in assay [10] it was 86.9%; in assay [5] it was 109%. Besides, the growth is 101% in assay [7], 106% in assay [8] and 106% in assay [9].
For `C[n+]1c(/C=C\C=C\N2CCCCC2)sc2ccccc21`, the growth in assay [1] is 23.1%; in [2], -14.4% (active); in assay [3] it was -4.48% (active); in [4], 17.7%; in assay [5] it was 12.9%; in [6] it was -10.3% (active). Further, the growth in assay [7] was 4.51% (active); in assay [8], -44% (active); in assay [9], 0.396% (active).
